{"source": "PubChem BioAssay (NCATS)", "note": "Inconclusive results are not listed. Entries that show only a call come without a potency. Calls of active or inactive are those of the source. Calls follow the shape of the dose curve; as a rule, active = well fitted inhibition curve with a large enough effect; inconclusive = small, poorly fitted or top-dose-only effect; inactive = flat fitted curve, though single readings scatter. Potency is read from the fitted curve at half-maximal effect."}
{"molecular_target": "Calcium and integrin-binding protein 1 (Homo sapiens) (UniProt Q99828)", "sequence (Q99828 whole entry, looked up)": "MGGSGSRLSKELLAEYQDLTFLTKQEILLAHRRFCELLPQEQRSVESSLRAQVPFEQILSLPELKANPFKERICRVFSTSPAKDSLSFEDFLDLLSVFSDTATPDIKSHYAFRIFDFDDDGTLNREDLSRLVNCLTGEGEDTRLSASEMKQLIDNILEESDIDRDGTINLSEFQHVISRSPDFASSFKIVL", "test": "Primary qHTS for Identification of Calcium Integrin Binding Protein 1 (CIB1) Competitor (AID 1508620)", "conditions": "CIB1-GST / FITC-alphaIIb peptide fluorescence polarization; series mostly up to 114 µM", "method_in_brief": "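Fluorescence polarization competition: CIB1-GST (1 uM final) preincubated with compound 15 min at room temperature, then FITC-labeled alphaIIb peptide (100 nM final) added for another 15 min. Polarization read at Ex 480/Em 540.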"}
{"smiles": "CC(=O)Nc1sc2c(c1-c1nc3ccccc3o1)CCN(C(C)C)C2", "Potency": "50.1 µM (active)"}
{"smiles": "O=C(CSc1ncnc2sc3c(c12)CCCCC3)NCc1ccco1", "Potency": "inactive"}
{"smiles": "CC(Cc1cnccn1)Nc1cnc2c(O)ccc(C(=O)O)c2c1", "note": "(stereo not given)", "Potency": "inactive"}
{"smiles": "N#Cc1ccc(NC(=O)Nc2nnc(-c3ccncc3)s2)cc1", "Potency": "inactive"}
{"smiles": "COc1cccc(Cn2ncc3c4sc(Br)cc4n(C)c3c2=O)c1", "Potency": "inactive"}
{"smiles": "COc1cccc(-c2nnc3n2N=C(c2c(OC)cccc2OC)CS3)c1OC", "Potency": "inactive"}
{"smiles": "COc1ccc(C2Nc3ccccc3C(=O)N2Cc2ccc(Cl)cc2)cc1COc1ccc(NC(C)=O)cc1", "note": "(stereo not given)", "Potency": "inactive"}
{"smiles": "COc1ccc(NS(=O)(=O)c2ccccc2)cc1NS(=O)(=O)c1ccccc1", "Potency": "inactive"}
{"smiles": "Oc1cccc2cc(-c3ccncc3)cnc12", "Potency": "inactive"}
{"smiles": "O=S(=O)(c1ccccc1)N1CCN(c2nccc(-c3cccs3)n2)CC1", "Potency": "inactive"}
{"smiles": "FC(F)(F)c1ccccc1-c1nc(NCC23CC4CC(CC(C4)C2)C3)c2ccccc2n1", "Potency": "inactive"}
{"smiles": "O=S(=O)(Nc1nccs1)c1ccc(NCc2cccc(O)c2)cc1", "Potency": "inactive"}
{"smiles": "Cc1ccc(-c2cnn(CC(=O)N(C)C(C)c3ccco3)c(=O)c2)cc1", "note": "(stereo not given)", "Potency": "inactive"}
{"smiles": "Cc1ccc(CNc2ncnc3ccc(-c4ccc5c(c4)OCO5)cc23)s1", "Potency": "inactive"}
{"smiles": "COc1ccccc1NS(=O)(=O)c1ccc2c(c1)CCC(=O)N2", "Potency": "inactive"}
{"smiles": "COc1cc(Cn2ncc3c4sc(C)cc4n(C)c3c2=O)cc(OC)c1", "Potency": "inactive"}
{"smiles": "COc1ccc(-c2ccc(Nc3nc(-c4ccncc4)nc4ccccc34)cc2F)cc1F", "Potency": "inactive"}
{"smiles": "O=C1CCCC2=C1C(c1[nH]ncc1Cl)N=C(Nc1nc3cc(Br)ccc3o1)N2", "note": "(stereo not given)", "Potency": "inactive"}
{"smiles": "COc1cccc(-n2cnc3cc(C(=O)N4CCCCC4)ccc32)c1", "Potency": "inactive"}
{"smiles": "O=C(O)c1ccc2c(c1)C(=O)N([C@H](Cc1ccccc1)C(=O)O)C2=O", "Potency": "inactive"}
{"smiles": "c1nc(NCCCN2CCOCC2)c2cc(-c3ccc4c(c3)OCO4)ccc2n1", "Potency": "inactive"}
{"smiles": "O=Cc1nc(Nc2cc(F)cc(F)c2)nc(NC2CCCC2)n1", "Potency": "inactive"}
{"smiles": "CCC(=O)NC(c1cc(Cl)c2cccnc2c1O)C(C)C", "note": "(stereo not given)", "Potency": "inactive"}
{"smiles": "Cc1ccc(OCCn2c(CCNC(=O)c3ccc(C#N)cc3)nc3ccccc32)cc1", "Potency": "inactive"}
{"smiles": "Cc1cccc(-n2cnc3cc(C(=O)N4CCCC(C(C)C)C4)ccc32)c1", "note": "(stereo not given)", "Potency": "inactive"}
{"smiles": "CC(C)c1ccccc1-c1nc2c(c(NCc3ccc(-c4cccnc4)cc3)n1)CCNC2", "Potency": "inactive"}
{"smiles": "Cc1ccc(-c2nn3c(-c4ccccc4)nnc3s2)cc1NC(=O)c1ccc(-c2cccc(Cl)c2)o1", "Potency": "inactive"}
{"smiles": "O=C(/C=C/c1c(F)c(F)c(F)c(F)c1F)Nc1cccc([S+](=O)([O-])Nc2ccccc2F)c1", "Potency": "inactive"}
{"smiles": "CNc1oc(-c2cccc(-c3ccccc3)c2)nc1C#N", "Potency": "inactive"}
{"smiles": "Cc1ccnc(NC(=S)N2CCN(c3cccc(Cl)c3Cl)CC2)c1", "Potency": "inactive"}
{"smiles": "Cc1ccccc1CSc1nc2ncc(Br)cc2[nH]1", "Potency": "inactive"}
{"smiles": "C/C(=C\\c1ccc2c(c1)OCCO2)C1Nc2cccc3cccc(c23)N1", "Potency": "inactive"}
{"smiles": "Cc1nc2ccccn2c1C(O)(c1ccccc1)c1ccccc1", "Potency": "inactive"}
{"smiles": "c1cncc(-c2ccc(CNc3nc(-n4ccnc4)nc4ccccc34)cc2)c1", "Potency": "inactive"}
{"smiles": "O=C(Nc1cccc2c1cnn2-c1ccc(F)cc1)c1ccccn1", "Potency": "inactive"}
{"smiles": "COC(=O)c1ccccc1NC(=O)c1ccc(C#N)cc1", "Potency": "inactive"}
{"smiles": "N#Cc1nc(Nc2cc(F)cc(F)c2)c2ncn(CCO)c2n1", "Potency": "inactive"}
{"smiles": "Cc1ccc(OCCn2c(CCNC(=O)C(C)(C)C)nc3ccccc32)cc1", "Potency": "inactive"}
{"smiles": "Cc1ccc(C[C@@H](NS(=O)(=O)c2ccc(C(=O)O)cc2)C(=O)O)cc1", "Potency": "inactive"}
{"smiles": "CC(=O)NC(c1ccco1)c1cc(Cl)c2ccc(N3CCCCC3)nc2c1O", "note": "(stereo not given)", "Potency": "inactive"}
